# Laboratory results reported in PubChem BioAssay AID2551 (National Center for Advancing Translational Sciences (NCATS), 2010).
# Hit rate of the full screen: of about 310,000 compounds, about 17,000 (5.5%) were called active. A call without a number means that no potency is given here. Inconclusive results (about 11%) are left out. Only a selection was taken, and actives are over-represented in it overall. Values without a mark were called inactive. Calls follow the shape of the dose curve; as a rule, active = well fitted inhibition curve with a large enough effect; inconclusive = small, poorly fitted or top-dose-only effect, or effect the other way; inactive = no such curve, though single readings can be large or run the other way.
# Target: Nuclear receptor ROR-gamma (Mus musculus) (UniProt P51450)
# Sequence (P51450 whole entry, looked up): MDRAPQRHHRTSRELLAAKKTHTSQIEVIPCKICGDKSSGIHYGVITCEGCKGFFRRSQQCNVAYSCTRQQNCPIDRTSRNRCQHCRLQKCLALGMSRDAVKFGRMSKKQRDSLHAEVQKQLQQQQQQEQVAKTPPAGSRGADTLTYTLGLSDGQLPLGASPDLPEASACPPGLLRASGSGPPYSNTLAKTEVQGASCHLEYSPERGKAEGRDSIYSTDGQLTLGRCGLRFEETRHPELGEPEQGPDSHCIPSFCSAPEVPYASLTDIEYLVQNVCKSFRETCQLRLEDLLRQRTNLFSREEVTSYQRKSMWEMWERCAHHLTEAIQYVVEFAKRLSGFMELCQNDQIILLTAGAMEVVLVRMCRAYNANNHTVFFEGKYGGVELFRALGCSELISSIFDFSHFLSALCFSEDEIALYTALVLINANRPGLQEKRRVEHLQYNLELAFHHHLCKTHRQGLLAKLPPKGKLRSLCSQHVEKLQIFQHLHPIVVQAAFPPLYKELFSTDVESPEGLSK
# Test: qHTS for inhibitors of ROR gamma transcriptional activity; also: nearly all actives have a fitted effect of over 60% in size
# Conditions: Drosophila S2 Gal4-RORgamma UAS-luciferase reporter, 20 h; series mostly up to 53.6 µM
# Outline: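 Read-out: Photinus luciferase luminescence; inhibitors lower reporter signal. Insect Schneider cells with Gal4-ROR gamma fusion under metallothionein promoter, UAS reporter; 700 uM final copper sulfate induction, 20 hr, ambient temperature.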
# Potency is read from the fitted curve at half-maximal effect.
Structure (SMILES),Potency,"activity change, negative = inhibition"
O=C(O)c1ccccc1C(=O)Nc1nc(-c2ccccc2)cs1,inactive,–
O=[N+]([O-])c1ccc(N2CCN(c3ccc(F)cc3)CC2)cn1,inactive,–
COc1ccc(CSc2nnnn2-c2ccc(O)cc2)cc1F,inactive,–
Brc1ccc(OCCn2ccnc2)cc1,inactive,–
CCCc1nnc(NC(=O)c2cc(OC)cc(OC)c2)s1,11.2 µM (active),–
CC(=O)Nc1ccc(S(=O)(=O)N2CCC(C(=O)N[C@@H](Cc3ccccc3)C(=O)O)CC2)cc1,inactive,–
COc1ccccc1/C=C/C(=O)NC1CC2CCC1C2 (centres undefined),inactive,–
CCNC(=O)N1c2ccccc2Sc2ccccc21,inactive,–
O=C(c1ccc(OC2CCN(C/C=C/c3ccc(F)cc3)CC2)cc1)N1CCCCC1,inactive,–
Cc1ccc2nc3c(cc(C(=O)NCCc4ccccc4)c(=N)n3CC3CCCO3)c(=O)n2c1 (centres undefined),inactive,–
COc1cccc(NC(=O)CSc2nnc(Cc3ccc(OC)c(OC)c3)o2)c1,inactive,–
CCc1cc(C(N)=O)c(NC(=O)c2ccc(OC)cc2)s1,inactive,–
CC(CC(=O)O)CC(=O)NNC(=O)c1cccc(Br)c1 (centres undefined),inactive,–
Cc1nn(C(C)(C)C)c(OC(=O)CC(C)C)c1S(=O)(=O)c1ccccc1,inactive,–
Cn1cccc1/C=N/NC(=O)CNc1cccc2ccccc12,inactive,–
O=C(N/N=C\C1CC=CCC1)c1ccc(Br)o1 (centres undefined),inactive,–
COc1ccc2nc(Nc3nc(-c4ccncc4)cs3)sc2c1,inactive,–
CCCC(O)(CCC)C(=O)NN(C(=O)CCl)c1cccc(C)c1,15.8 µM (active),–
CC(C)(C)C1CCC(=NNC(=O)c2ccc(Br)o2)CC1 (centres undefined),inactive,–
O=C(NCC1COc2ccccc2O1)C1(c2ccccc2)CCCC1 (centres undefined),inactive,–
CCOC(=O)CCCN1CC(O)=C(c2nc3ccccc3s2)C1=N,inactive,–
COc1cc(C(=O)Nn2c(CC(C)C)nc3ccccc3c2=O)cc(OC)c1OC,–,-37% [at 1.91 µM]
CCC(C)NCC(=O)Nc1ccc([N+](=O)[O-])cc1C(=O)Nc1ccccc1F (centres undefined),inactive,–
COc1cc(SC)ccc1C(=O)Nc1nc(C)cs1,1.26 µM (active),–
Cc1cccc(NC(=O)NC(=S)NC(=O)c2ccccc2)c1,2.51 µM (active),–
O=C(CN1C(=O)C2C3CCC(C3)C2C1=O)Oc1ccc2ccccc2c1 (centres undefined),inactive,–

Structure (SMILES),Potency,"activity change, negative = inhibition"
Cc1ccc(NC(=S)NC(=O)c2ccc(-c3ccccc3)cc2)c(C)c1,4.47 µM (active),–
CCNc1ncc2ncc(=O)n(Cc3cccc(OC)c3)c2n1,12.6 µM (active),–
Cc1ccc(NC(=O)c2oc(=O)c3ccccc3c2-c2ccccc2)c(C)c1,inactive,–
Cc1cccc2[nH]c(CN(C)C(=O)C3CCC(=O)N(CCc4ccccc4)C3)nc12 (centres undefined),inactive,–
COc1cc2c(C(=O)N(C)c3cc(Cl)ccc3OC)cn(C)c(=O)c2cc1OC,inactive,–
Oc1oc(-c2ccccc2Br)nc1/C=N/c1ccccn1,8.91 µM (active),–
CC(=O)Oc1c2c(c3c(c1CC=C(C)C)O[C@@]14C(=CC5CC1C(C)(C)OC4(C/C=C(\C)C(=O)O)C5=O)C3=O)OC(C)(CCC=C(C)C)C=C2 (some centres undefined),5.62 µM (active),–
O=C(NC1CCCC1)C1CCN(C(=O)Nc2cccc(Cl)c2)CC1,inactive,–
COc1ccc(-c2csc(NC(=O)c3ccc(N4C(=O)CCC4=O)cc3)n2)cc1OC,inactive,–
C[C@H](NC(=O)C1CC(=O)N(c2ccc3c(c2)OCO3)C1)C(=O)NCc1ccco1 (some centres undefined),inactive,–
Cn1c(NC(=O)c2ccccc2)nc2ccccc21,1 µM (active),–
N/C(=N\OC(=O)Nc1ccc(Cl)c(Cl)c1)c1ncc(C(F)(F)F)cc1Cl,inactive,–
CCOC(=O)C1CN(S(=O)(=O)c2ccc(OC)cc2)c2cc(Cl)ccc2O1 (centres undefined),inactive,–
COC(=O)c1ccc(Nc2ncnc3sccc23)cc1,inactive,–
CC1CCCC(C)N1CCCNC(=O)c1cc2c(=O)n(C)c3ccccc3c2n1C (centres undefined),inactive,–
Cc1coc2c(O)cc3c(c12)OC1(N2CCCCC2)C(=O)NCCCC31 (centres undefined),12.6 µM (active),–
Cc1cc(=O)n2nc(N3CCC(C(=O)Nc4c(F)c(F)c(F)c(F)c4F)CC3)sc2n1,inactive,–
O=C(NCCc1ccccn1)c1nc(Cn2cc([N+](=O)[O-])cn2)no1,inactive,–
Cc1cc(C)nc(NNC2=CC(=O)CC(C)(C)C2)n1,17.8 µM (active),–
Brc1ccc(Nc2c3c(nc4ncnn24)CCC3)cc1,12.6 µM (active),–
C=CCOc1c(CNn2cn[nH]c2=S)cccc1OC,11.2 µM (active),–
COC(=O)[C@H](C)NC(=O)Nc1ccc(OC(F)(F)F)cc1,inactive,–
O=S(=O)(NC1CC1)c1ccc(Cl)cc1,–,30.8% [at 1.91 µM]
CNc1nc(-c2ccccc2OC)nc2ccccc12,inactive,–
CCc1cc(-c2nnc(SCC(=O)NC3CC3)n2C)cs1,inactive,–
Cc1noc(C)c1C(=O)OCC(=O)/C=C1\N(C)c2ccccc2C1(C)C,inactive,–

Structure (SMILES),Potency,"activity change, negative = inhibition"
COc1ccc(CN(C)C(=O)c2cc(-c3ccc(C)cc3C)nc3ccccc23)c(OC)c1OC,inactive,–
O=C(CCc1nc2ccccc2c(=O)[nH]1)OCC(=O)c1cccc(Cl)c1,inactive,–
CC1=NN(C(=O)CCCc2ccccc2)C(O)(C(F)(F)F)C1 (centres undefined),4.47 µM (active),–
Cc1ccccc1-c1nc(CS(=O)(=O)CC(=O)NC(C)c2ccccc2)c(C)o1 (centres undefined),inactive,–
COC(=O)c1ccc(CSc2ccc3nnc(-c4ccccc4)n3n2)o1,10 µM (active),–
C/C(=N\N(C)C)c1ccc(OCCOc2ccc([N+](=O)[O-])cc2)cc1,inactive,–
COCCN1CCn2c(nc3cc(NS(C)(=O)=O)ccc32)C1,inactive,–
CCN(CC(=O)NC(=O)NCc1ccccc1)Cc1nc2ccccc2c(=O)[nH]1,0.355 µM (active),–
CC(=O)c1ccc(N2CCN(CC(=O)Nc3ccccc3N3CCOCC3)CC2)cc1,inactive,–
Cc1ccnc(NC(=O)c2ccco2)n1,inactive,–
CC(C)C[C@H](NC(=O)N1CC(=O)Nc2ccccc21)C(=O)N[C@H](Cc1ccccc1)C(=O)O,inactive,–
CCC(C(=O)NC1CCCCC1)N(C(=O)c1snc(C(N)=O)c1N)c1ccc(OC)cc1OC (centres undefined),inactive,–
CCCC(=O)Nc1nnc(-c2ccccc2)o1,7.94 µM (active),–
C/C(=N\NC(=S)NCc1ccccc1)C1CCCCC1,0.224 µM (active),–
Cc1cc(=O)oc2cc(OC(C)C(=O)NCCc3ccc(S(N)(=O)=O)cc3)ccc12 (centres undefined),inactive,–
O=C(N=C1SC2CS(=O)(=O)CC2N1c1cc(Cl)ccc1Cl)C1CC1 (centres undefined),inactive,–
CCC(C)C(=O)Nc1ccccc1N1CCN(c2ccc(F)cc2)CC1 (centres undefined),–,-20.4% [at 1.91 µM]
COC(=O)CNC(=O)c1ccc(OC2CCN(C(=O)C3CC3)CC2)cc1,inactive,–
COc1cc(C(=O)NCCOC(=O)c2cccc(N(C)C)c2)cc(OC)c1OC,inactive,–
CCn1c(CNS(=O)(=O)c2ccc(Cl)cc2)n[nH]c1=S,inactive,–
O=C(N/N=C/c1cccc([N+](=O)[O-])c1)c1ccncc1,inactive,–
CNC(=O)NC(=O)CSc1nnc(-c2ccc(F)cc2)n1CC1CCCO1 (centres undefined),inactive,–
CC(C)CN(CC(C)C)C(=O)CN1c2cccc3cccc(c23)S1(=O)=O,inactive,–
Cc1ccc(NC(=O)C2CCN(S(=O)(=O)c3ccc4c(c3)NC(=O)CO4)CC2)cc1C,inactive,–
COc1ccc(C(=O)ON=C2c3ccccc3-c3ccccc32)cc1OC,inactive,–
Cc1ccc(C(=O)NC23CC4CC(CC(C4)C2)C3)c(Cl)c1,inactive,–

Structure (SMILES),Potency,"activity change, negative = inhibition"
O=C(NCCc1ccccc1)c1ccc2c(c1)N(Cc1ccccc1)CCS2,inactive,–
CCOC(=O)CCNC(=O)N1CCCC(C(=O)c2ccccc2SC)C1 (centres undefined),inactive,–
COCCNc1ncnc2c1nc1n2CCCC1,inactive,–
Cc1[nH]c(C)c(S(=O)(=O)N2CCC(C)CC2)c1C(=O)N1CCCC1,inactive,–
CSc1ccccc1NC(=O)Cc1ccc(Br)cc1,inactive,–
COc1ccc(Sc2nc(-c3ccccc3)ncc2OC)cc1,inactive,–
CC(C)(O)C(=O)NN(C(=O)c1ccccc1)c1cccc(Br)c1,inactive,–
NCCCCCC(=O)N/N=C/c1ccc2nccnc2c1,inactive,–
COc1cccc(CNC(=O)CCC2CCCN(C(=O)c3ccc(F)c(Cl)c3)C2)c1 (centres undefined),inactive,–
COc1cccc(/C=N/Nc2ncc(C(F)(F)F)cc2Cl)c1O,1.26 µM (active),–
O=C(O)C[C@@H]1NC(=O)[C@H](Cc2ccccc2)NC1=O,inactive,–
COc1ccc(CNC(=O)COc2cccnc2[N+](=O)[O-])cc1,inactive,–
CCOc1ccc(NC(=O)CCCCCN2C(=O)[C@@H]3Cc4ccccc4CN3C2=O)cc1,inactive,–
Cc1cc(-c2ccc(C)c(S(=O)(=O)NCCCN(Cc3ccccc3)C(C)C)c2)on1,inactive,–
COc1ccc(C(=O)Nc2nncs2)c(OC)c1,inactive,–
COCCNC(=O)CN(Cc1ccco1)C(=O)CCC(=O)Nc1nccs1,inactive,–
O=C(Nc1ccccc1)C1CCN(C(=O)c2ccc(Br)cc2)CC1,inactive,–
CC(C)(COC(=O)Nc1ccccc1)COC(=O)Nc1ccccc1,inactive,–
Cc1ccc(-c2c3c(=O)n(C)c(=O)n(C)c3cn2-n2cnnc2)cc1,15.8 µM (active),–
COc1ccc(CC(=O)NC2CCSc3ccccc32)cc1OC (centres undefined),inactive,–
CN(Cc1ccccc1)S(=O)(=O)c1nnc(NC(=O)c2ccccc2F)s1,inactive,–
CC(NC(=O)C(=O)NN=C1CCC(C(C)(C)C)CC1)c1ccccc1 (centres undefined),inactive,–
Cc1[nH]c2ccccc2c1C(=O)COC(=O)C(C)C,inactive,–
Cc1cc(=O)[nH]c(=S)[nH]1,inactive,–
COc1ccc(C(=O)N2CCCN(C)CC2)c(OC)c1,inactive,–
CC(C)(C)c1cc[n+](-c2[nH]c(=O)sc2/C=N/N=C(\[O-])c2ccccc2)cc1,inactive,–
